# Measurements from paper PMC7862700, “An all-to-all approach to the identification of sequence-specific readers for epigenetic DNA modifications on cytosine”.
# What was measured:
# Test in all cases: DAPPL (digital affinity profiling via proximity ligation, sequencing); 10 mM Tris-HCl pH 7.5, 50 mM NaCl, 1 mM DTT, 4% glycerol, room temperature, 30 min; GST-TFs on glutathione beads, 16-mer random dsDNA library, 0.1% formaldehyde crosslink after washing; high values mean tight binding
# Conditions in all cases: protein: recombinant; tags: N-terminal GST; dsDNA, one strand shown
# ERF = biological target: T1, ERF (Homo sapiens, UniProt P50548 1-548)
# T1 sequence: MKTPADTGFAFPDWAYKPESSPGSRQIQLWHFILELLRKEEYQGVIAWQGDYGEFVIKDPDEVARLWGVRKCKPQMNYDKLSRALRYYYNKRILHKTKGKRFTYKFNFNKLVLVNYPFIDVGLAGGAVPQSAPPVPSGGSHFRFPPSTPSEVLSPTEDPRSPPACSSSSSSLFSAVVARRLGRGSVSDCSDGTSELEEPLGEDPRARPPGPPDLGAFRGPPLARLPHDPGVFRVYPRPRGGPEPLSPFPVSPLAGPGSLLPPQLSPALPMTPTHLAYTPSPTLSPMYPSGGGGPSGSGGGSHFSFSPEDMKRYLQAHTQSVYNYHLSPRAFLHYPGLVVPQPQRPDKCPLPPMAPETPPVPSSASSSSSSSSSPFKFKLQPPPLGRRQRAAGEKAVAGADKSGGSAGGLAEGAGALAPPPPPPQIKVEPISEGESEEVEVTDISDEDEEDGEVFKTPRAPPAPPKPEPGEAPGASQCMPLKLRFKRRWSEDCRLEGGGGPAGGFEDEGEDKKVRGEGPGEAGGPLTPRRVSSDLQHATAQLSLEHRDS
# Procedure, shortened: (§1)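 Human transcription factors carrying a GST fusion were produced in yeast, bound to glutathione beads, tagged with DNA barcodes and pooled together with a tag-only sample. Each pool was held with 200 nmole of a random double-stranded 16-mer DNA library in Tris/NaCl/DTT/glycerol buffer for 30 min at room temperature, then washed, crosslinked in 0.1% formaldehyde, proximity-ligated with BsaI/T4 ligase (1 h, 37 °C), PCR-amplified and sequenced on an Illumina NextSeq500. Binding signal is the read frequency of each hexamer for a given factor divided by its frequency in the tag-only sample.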
# ETV3L = biological target: T2, ETV3L (Homo sapiens, UniProt Q6ZN32 1-361)
# T2 sequence: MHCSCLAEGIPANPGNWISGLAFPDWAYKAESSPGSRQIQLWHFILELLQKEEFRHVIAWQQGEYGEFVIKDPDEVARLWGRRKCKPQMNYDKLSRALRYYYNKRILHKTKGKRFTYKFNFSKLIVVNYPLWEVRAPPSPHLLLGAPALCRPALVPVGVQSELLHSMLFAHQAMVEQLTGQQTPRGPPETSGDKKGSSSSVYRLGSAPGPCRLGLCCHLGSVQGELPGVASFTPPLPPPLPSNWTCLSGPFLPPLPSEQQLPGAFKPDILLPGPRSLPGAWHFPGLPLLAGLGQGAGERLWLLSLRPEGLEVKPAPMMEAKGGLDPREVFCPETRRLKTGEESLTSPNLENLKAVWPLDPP
# Procedure, shortened: as §1
# ETS2 = biological target: T3, ETS2 (Homo sapiens, UniProt P15036 1-469)
# T3 sequence: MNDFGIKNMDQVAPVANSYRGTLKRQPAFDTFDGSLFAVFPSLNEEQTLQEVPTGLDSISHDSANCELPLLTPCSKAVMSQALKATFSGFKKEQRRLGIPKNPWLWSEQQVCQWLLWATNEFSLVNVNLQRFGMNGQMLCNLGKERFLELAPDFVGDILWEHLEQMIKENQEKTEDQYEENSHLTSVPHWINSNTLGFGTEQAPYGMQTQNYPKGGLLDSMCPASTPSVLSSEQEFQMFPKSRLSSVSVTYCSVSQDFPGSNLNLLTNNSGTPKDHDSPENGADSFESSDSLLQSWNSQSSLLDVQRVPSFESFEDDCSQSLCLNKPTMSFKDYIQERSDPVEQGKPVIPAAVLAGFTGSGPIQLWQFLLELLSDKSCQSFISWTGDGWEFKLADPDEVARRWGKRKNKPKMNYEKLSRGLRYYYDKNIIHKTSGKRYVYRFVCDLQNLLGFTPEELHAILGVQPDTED
# Procedure, shortened: as §1
# SPDEF = biological target: T4, SPDEF (Homo sapiens, UniProt O95238 1-335)
# T4 sequence: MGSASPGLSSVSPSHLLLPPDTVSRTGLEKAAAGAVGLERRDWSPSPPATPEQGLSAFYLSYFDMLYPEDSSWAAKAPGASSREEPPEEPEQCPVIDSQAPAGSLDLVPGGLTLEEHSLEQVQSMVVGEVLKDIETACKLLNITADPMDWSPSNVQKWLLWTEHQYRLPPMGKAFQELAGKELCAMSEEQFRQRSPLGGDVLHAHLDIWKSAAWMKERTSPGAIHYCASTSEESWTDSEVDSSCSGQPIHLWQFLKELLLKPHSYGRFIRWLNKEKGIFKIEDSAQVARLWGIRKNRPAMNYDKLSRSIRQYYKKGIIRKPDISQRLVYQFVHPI
# Procedure, shortened: as §1
# ETV7 = biological target: T5, ETV7 (Homo sapiens, UniProt Q9Y603 1-341)
# T5 sequence: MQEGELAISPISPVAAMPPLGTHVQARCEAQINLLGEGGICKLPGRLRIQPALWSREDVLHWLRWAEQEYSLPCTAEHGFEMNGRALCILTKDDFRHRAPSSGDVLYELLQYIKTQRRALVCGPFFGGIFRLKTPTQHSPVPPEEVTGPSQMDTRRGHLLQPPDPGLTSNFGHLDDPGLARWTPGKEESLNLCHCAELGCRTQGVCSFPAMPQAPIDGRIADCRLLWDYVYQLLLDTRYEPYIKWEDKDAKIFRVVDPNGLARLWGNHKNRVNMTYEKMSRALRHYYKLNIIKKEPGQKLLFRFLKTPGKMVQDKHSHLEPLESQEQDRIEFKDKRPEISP
# Procedure, shortened: as §1
# ELF5 = biological target: T6, ELF5 (Homo sapiens, UniProt Q9UKW6-2 1-255)
# T6 sequence: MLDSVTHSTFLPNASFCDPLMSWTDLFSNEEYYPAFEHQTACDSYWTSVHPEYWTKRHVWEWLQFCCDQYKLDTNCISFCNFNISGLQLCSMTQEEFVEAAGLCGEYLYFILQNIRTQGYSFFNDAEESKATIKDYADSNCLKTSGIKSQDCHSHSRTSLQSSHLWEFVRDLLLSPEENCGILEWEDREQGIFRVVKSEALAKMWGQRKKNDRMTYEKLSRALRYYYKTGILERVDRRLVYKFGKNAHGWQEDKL
# Procedure, shortened: as §1
# ETV3 = biological target: T7, ETV3 (Homo sapiens, UniProt P41162-2 1-143)
# T7 sequence: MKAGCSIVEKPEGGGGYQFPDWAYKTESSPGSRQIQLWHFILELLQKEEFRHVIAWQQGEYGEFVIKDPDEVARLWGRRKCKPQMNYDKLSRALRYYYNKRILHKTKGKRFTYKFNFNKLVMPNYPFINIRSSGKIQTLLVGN
# Procedure, shortened: as §1
# ETV6 = ETV6 (Homo sapiens, UniProt P41212 1-452)
# Chain of ETV6 (P41212 whole entry): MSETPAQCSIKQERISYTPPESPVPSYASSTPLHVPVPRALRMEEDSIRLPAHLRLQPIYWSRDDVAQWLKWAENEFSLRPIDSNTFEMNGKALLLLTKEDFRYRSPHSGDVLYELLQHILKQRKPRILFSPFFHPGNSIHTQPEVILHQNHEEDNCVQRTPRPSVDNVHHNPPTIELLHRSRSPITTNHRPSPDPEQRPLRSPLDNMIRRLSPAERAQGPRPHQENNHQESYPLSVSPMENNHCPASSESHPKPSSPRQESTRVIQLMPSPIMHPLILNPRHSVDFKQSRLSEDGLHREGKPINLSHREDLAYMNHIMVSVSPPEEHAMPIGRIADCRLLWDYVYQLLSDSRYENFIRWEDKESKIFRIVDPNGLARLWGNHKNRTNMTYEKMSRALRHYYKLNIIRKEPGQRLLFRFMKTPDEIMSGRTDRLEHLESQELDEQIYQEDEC
# Procedure, shortened: as §1
Sequence,binding signal (ERF),binding signal (ETV3L),binding signal (ETS2),binding signal (SPDEF),binding signal (ETV7),binding signal (ELF5),binding signal (ETV3),binding signal (ETV6)
ATTAAC,"1.26 fold enrichment (6-mer frequency, TF over GST control)","1.31 fold enrichment (6-mer frequency, TF over GST control)","1.27 fold enrichment (6-mer frequency, TF over GST control)","1.26 fold enrichment (6-mer frequency, TF over GST control)","1.24 fold enrichment (6-mer frequency, TF over GST control)","1.23 fold enrichment (6-mer frequency, TF over GST control)","1.26 fold enrichment (6-mer frequency, TF over GST control)","1.22 fold enrichment (6-mer frequency, TF over GST control)"
CCCTGG,"1.24 fold enrichment (6-mer frequency, TF over GST control)","1.16 fold enrichment (6-mer frequency, TF over GST control)","1.06 fold enrichment (6-mer frequency, TF over GST control)","1.02 fold enrichment (6-mer frequency, TF over GST control)","1.26 fold enrichment (6-mer frequency, TF over GST control)","1.06 fold enrichment (6-mer frequency, TF over GST control)","1.13 fold enrichment (6-mer frequency, TF over GST control)","1.05 fold enrichment (6-mer frequency, TF over GST control)"
TGTCCT,"1.5 fold enrichment (6-mer frequency, TF over GST control)","1.58 fold enrichment (6-mer frequency, TF over GST control)","1.47 fold enrichment (6-mer frequency, TF over GST control)","1.79 fold enrichment (6-mer frequency, TF over GST control)","1.4 fold enrichment (6-mer frequency, TF over GST control)","1.7 fold enrichment (6-mer frequency, TF over GST control)","1.47 fold enrichment (6-mer frequency, TF over GST control)","1.25 fold enrichment (6-mer frequency, TF over GST control)"
GTTAAG,"1.03 fold enrichment (6-mer frequency, TF over GST control)","1.01 fold enrichment (6-mer frequency, TF over GST control)","1.04 fold enrichment (6-mer frequency, TF over GST control)","1.05 fold enrichment (6-mer frequency, TF over GST control)","1.02 fold enrichment (6-mer frequency, TF over GST control)","1.07 fold enrichment (6-mer frequency, TF over GST control)","1.18 fold enrichment (6-mer frequency, TF over GST control)","1.02 fold enrichment (6-mer frequency, TF over GST control)"
GAAGTT,"1.47 fold enrichment (6-mer frequency, TF over GST control)","1.64 fold enrichment (6-mer frequency, TF over GST control)","1.71 fold enrichment (6-mer frequency, TF over GST control)","1.56 fold enrichment (6-mer frequency, TF over GST control)","1.65 fold enrichment (6-mer frequency, TF over GST control)","2 fold enrichment (6-mer frequency, TF over GST control)","1.7 fold enrichment (6-mer frequency, TF over GST control)","1.93 fold enrichment (6-mer frequency, TF over GST control)"
CACCCC,"1.36 fold enrichment (6-mer frequency, TF over GST control)","1.34 fold enrichment (6-mer frequency, TF over GST control)","1.22 fold enrichment (6-mer frequency, TF over GST control)","1.24 fold enrichment (6-mer frequency, TF over GST control)","1.11 fold enrichment (6-mer frequency, TF over GST control)","1.16 fold enrichment (6-mer frequency, TF over GST control)","1.27 fold enrichment (6-mer frequency, TF over GST control)","1.14 fold enrichment (6-mer frequency, TF over GST control)"
CCGGGT,"1.1 fold enrichment (6-mer frequency, TF over GST control)","1.04 fold enrichment (6-mer frequency, TF over GST control)","1.24 fold enrichment (6-mer frequency, TF over GST control)","1.79 fold enrichment (6-mer frequency, TF over GST control)","1.13 fold enrichment (6-mer frequency, TF over GST control)","1.55 fold enrichment (6-mer frequency, TF over GST control)","1.21 fold enrichment (6-mer frequency, TF over GST control)","1.21 fold enrichment (6-mer frequency, TF over GST control)"
